Test in all cases: NCI-60 one-dose screen, 48 h (100 = growth as untreated, 0 = no growth, -100 = all killed)
What all share (conditions): 10 µM unless noted

Test [1] concerns NCI-H23 lung.
The subject of test [2] is NCI-H226 lung.
The test system of test [3] is NCI-H322M lung.
In test [4] the test system is HOP-62 NSCLC.
Test [5] relates to NCI-H460 lung.
Test [6] has as its system NCI-H522 lung.
The subject of test [7] is A549/ATCC NSCLC.
In test [8] the test system is 786-0 renal.
The test system of test [9] is COLO 205 colon.
In test [10] the test system is DU-145 prostate.
In test [11] the test system is K-562 leukemia.
Test [12] has as its system MALME-3M melanoma.
Test [13] has as its system MDA-MB-231 breast.
For test [14], the system named is RXF 393 renal.
In test [15] the test system is SF-268 CNS.
For test [16], the system named is SF-295 CNS.
Test [17] deals with SF-539 CNS.
Test [18] deals with UACC-257 melanoma.
Test [19] relates to M14 melanoma.
Test [20] deals with HOP-92 NSCLC.

Molecules are shown by their SMILES. About 83,000 compounds went through this panel and 20% of them were active in at least one assay; those are over-represented in the sample as a whole.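 Single-concentration screen, 48 h exposure, 96-well plates. Endpoint: percent growth. Below 10 = active.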 Unmarked numbers belong to inactive results. The source made the active and inactive calls.

As for `Cc1c(N)ccc(-c2ccc(N)c(C)c2S(=O)(=O)O)c1S(=O)(=O)O`, the growth is 98% in test [1]; 111% in test [2]; 108% in test [3]; 107% in [4]; 112% in test [5]; 101% in [6]. In addition, the growth was 117% in test [7]; 106% in [8]; 111% in test [9]; 111% in test [10]; 101% in test [11]; 127% in test [12]. For the same compound, the growth was 109% in [13]; 118% in test [14]; 109% in test [15]; 117% in test [16]; 126% in [17]; 115% in test [18]. For the same compound, the growth in test [19] was 108%.

As to `O=c1nc2c(-c3nc4ccccc4s3)n[nH]n2c2sc3c(c12)CCCC3`, the growth in [1] is 98.2%; in test [2], 90.1%; in test [3], 107%; in test [4] it was 90.5%; in test [5] it was 102%; in [6], 99.9%. Further, the growth in [7] was 96.1%; in test [8], 102%; in test [9], 106%; in [10] it was 104%; in [11], 92.3%; in test [12], 104%. Also, the growth was 93.7% in test [13]; 97.6% in test [15]; 89.8% in [16]; 105% in test [17]; 98.8% in test [19].

With `NC[C@@](O)(c1ccc(Cl)cc1)c1ccc(-c2cn[nH]c2)cc1`, the growth in [1] was 27.4%; in [2], 43.9%; in test [3], 10.3%; in test [4] it was 15.2%; in test [5], 23.1%; in test [6], 17.7%. For the same compound, the growth in [8] was 6.12% (active); in test [9] it was -22.8% (active); in test [10], 30.3%; in [11] it was 17.2%; in test [12], -24.7% (active); in test [13] it was 31.7%. The growth in test [14] was -6.86% (active); in test [15] it was 35.5%; in [16] it was 28.6%; in test [17], 3.43% (active); in test [18], -23.9% (active); in test [19] it was 7.61% (active).

Regarding `C=CC(=O)N1CCC(Oc2cc3c(Nc4ccc(Cl)c(Cl)c4F)ncnc3cc2OC)CC1`, the growth was 23.2% in [1]; 34.9% in test [2]; 12.2% in [3]; 18.4% in test [4]; 39.3% in [5]; -49.3% (active) in test [6]. Also, the growth is 23.2% in test [8]; 15% in test [9]; 24.2% in test [10]; 12.6% in [11]; 60.9% in test [12]; 17.3% in test [13]. Also, the growth in [14] is -46.6% (active); in [15] it was 8.38% (active); in test [16], 15.9%; in test [17] it was -8.55% (active); in test [18] it was 24.4%; in test [19], 28.8%.

Regarding `CNC(=O)c1nn(C)c2c1C(C)(C)Cc1cnc(Nc3ccc(N4CCN(C)CC4)cc3)nc1-2`, in test [2], the growth was 12.3%.

For `COc1cccc2cc(-c3nc(C4CCC(C(=O)O)CC4)n4ncnc(N)c34)[nH]c12` (stereo not drawn), in test [2], the growth was 7.69% (active).

With `CNC(=O)c1cc(Oc2ccc(NC(=O)Nc3cc(C(C)(C)C)nn3-c3ccc4ncccc4c3)c(F)c2)ccn1`, the growth in test [2] was -15.9% (active); in test [3], -17.8% (active); in test [4], -41.4% (active); in test [5], -40.8% (active); in test [20], -10.8% (active); in test [6], -47.7% (active). The growth in test [7] was -16.1% (active); in test [8], -16.7% (active); in test [9] it was -78.1% (active); in [10] it was -22.1% (active); in [11], -7.14% (active); in test [12] it was -59.5% (active). The growth in [13] is -9.49% (active); in [14] it was -71% (active); in [15], -19.8% (active); in test [16], -13.1% (active); in [17], -66.4% (active); in test [18], -24.3% (active). The growth in test [19] is -71.4% (active).

`Cc1c(NC(=O)OC[C@@H]2COCCN2)cn2ncnc(Nc3ccc4c(cnn4Cc4cccc(F)c4)c3)c12`: the growth in [2] was -1.69% (active); in [3], -1.86% (active); in test [4], -25% (active); in test [5] it was 4.49% (active); in test [20] it was -12.7% (active); in test [6], -30.4% (active). Moreover, the growth was -9.38% (active) in [7]; 0.0698% (active) in [8]; -45.4% (active) in [9]; 10.1% in [10]; 11.5% in [11]; -27% (active) in test [12]. For the same compound, the growth was 1.06% (active) in [13]; -62.4% (active) in [14]; -2.37% (active) in test [15]; 14.6% in [16]; -52.4% (active) in test [17]; -31.3% (active) in test [18]. In addition, the growth in [19] is -29.3% (active).

Regarding `Cc1oc2c(C(=O)N/N=C\c3ccc(O)cc3O)c[nH]c2c1C`, the growth in test [2] is 28.8%; in test [3], 26.3%; in test [4], 20.9%; in [5] it was 4.29% (active); in test [20], 13.4%; in test [6], 16.1%. In addition, the growth in test [7] was 12.7%; in [8] it was 5.43% (active); in test [9], 8.96% (active); in test [10], -33.5% (active); in test [11], 11.2%; in test [12], 5.32% (active). In addition, the growth in test [13] was 30.3%; in test [14] it was 39.3%; in test [15], 7.45% (active); in test [16], 12.3%; in test [17], 9.86% (active); in [18], 17.8%. For the same compound, the growth in test [19] is -13.8% (active).

`CC(=O)OC1Oc2ccccc2-c2oc(=O)c(-c3cc4ccc(N(C)C)cc4oc3=O)cc21` (stereo not drawn): the growth in test [2] was 55%; in [3], 69.4%; in test [4], 69.4%; in [5] it was 75.4%; in test [6], 6.65% (active); in test [7], 61.2%. Moreover, the growth is 55.2% in test [8]; 67.3% in test [9]; 19.1% in [10]; 1.45% (active) in test [11]; 4.74% (active) in test [12]; 59.5% in [13]. For the same compound, the growth in [15] was 73.1%; in test [16], 6.73% (active); in test [17] it was 69.4%; in [19], 47.2%.

In the case of `Cc1ccc(-[n+]2c3cc(N)c(C)cc3nc3cc(C)c(Nc4ccccc4)cc32)cc1`, the growth in test [2] was -67% (active); in [3] it was -53.1% (active); in [4], -64.9% (active); in [5], -48.2% (active); in test [20], -60.5% (active); in test [6] it was -48.8% (active). Besides, the growth in [7] is -18.9% (active); in test [8], -93% (active); in [9], -94.9% (active); in test [10], -79.3% (active); in test [11], -22.7% (active); in test [12] it was -58% (active). Besides, the growth in test [13] is -70% (active); in test [14], -98.7% (active); in test [15], -88.6% (active); in [16], -39.2% (active); in test [17] it was -77% (active); in [18], -48.8% (active). Also, the growth in test [19] is -93.3% (active).

Regarding `COC(=O)CC[C@@H](C)[C@H]1CC[C@H]2C3CC[C@@H]4C[C@@H]5CC[C@]4(C)[C@@]3(O5)[C@H](Br)[C@@H](Br)[C@]12C` (stereo partly drawn), the growth is 87.1% in [2]; 104% in test [3]; 85.8% in test [4]; 107% in [5]; 93.4% in test [20]; 58% in test [6]. In addition, the growth in test [7] was 68.6%; in test [8], 92.5%; in [9], 101%; in test [10], 101%; in test [11] it was 78.2%; in test [12], 103%. Besides, the growth in test [13] was 99.4%; in [15], 91.2%; in test [16] it was 99.3%; in [17], 103%; in test [19], 90.6%.

Source of the values: PubChem BioAssay (NCI).
